Here are results for 59 molecules from PubChem BioAssay AID1347075 (National Center for Advancing Translational Sciences (NCATS), 2019).

Each structure is given as a SMILES string. In all, about 400,000 compounds went through this assay and about 5,500 (1.4%) were called active. Roughly 9% stayed inconclusive and do not appear here. Calls come from the whole dose curve; as a rule, active = well fitted cell-killing curve with a large enough effect; inconclusive = small, poorly fitted or top-dose-only effect, or effect the other way; inactive = flat fitted curve, though single readings scatter. Shown is part of a subset that was picked to be rich in actives.
% is set by controls: 0 for no effect and ±100 for the full control effect; potency is the fitted concentration of half-maximal effect.

The nature of this test: qHTS assay for MDR1-selective chemotherapeutics: Primary screen using the parental adenocarcinoma cell KB-3-1. Note: nearly all actives have a fitted effect of over 60% in size. The note with it: KB-3-1 viability, CellTiter-Glo ATP luminescence, 72 h; series mostly up to 46.1 µM; activity change, negative = cytotoxic: at the top concentration. Summed up: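 KB-3-1 parental drug-naive adenocarcinoma cells in DMEM/10% FBS, incubated 72 h at 37 C with pin-transferred compounds across a concentration series. Viability by CellTiter-Glo luminescence; concentration-response curves fitted after normalization.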
Background: Quantitative high-throughput screening tests each substance at several concentrations.
Take `CC1CCN(S(=O)(=O)c2ccc3c(ccn3CCC(=O)NCc3ccc(N(C)C)cc3)c2)CC1`: the “activity change, negative = cytotoxic” value is 0.784% (inactive).
The same measure, in the same setting: with `CCOCCCNC(=O)c1cn(CC)c2ccc(S(=O)(=O)N3CCc4ccccc4C3)cc2c1=O` the figure was -12.4% (inactive).
On to `Fc1ccc2nc(-c3ccccc3)nc(SCc3nnc(-c4ccccc4)o3)c2c1`, for which the “activity change, negative = cytotoxic” value is 15.5% (inactive).
Regarding `O=C(Nc1ncc([N+](=O)[O-])s1)C1COc2ccccc2O1` (centres undefined), the Potency was 16.4 µM (active).
Consider `Cc1nn(-c2ccccc2)c(C)c1NC(=O)CCl`, for which the Potency is 14.6 µM (active).
Still for that read-out and setting: next, `S=C(NCCCc1cnc[nH]1)NCCCN(Cc1ccc(Cl)c(Cl)c1)c1ccc(Br)cn1`: 13 µM (active).
`CC(C)CC(COCc1ccc(Cl)cc1)N1CCN(C(=O)c2ccc(C(F)(F)F)cc2)CCC1=O` (centres undefined): the Potency is 18.4 µM (active).
As to `COc1ccc(C)c(Cn2c(-c3nonc3N)nc3ccccc32)c1`, the Potency is 2.31 µM (active).
Turning to `COc1cccc(C(c2c(O)cc(C)n(Cc3ccco3)c2=O)N2CCN(c3ccccc3)CC2)c1` (centres undefined), the “activity change, negative = cytotoxic” value was 3.01% (inactive).
As to `CCOC(=O)Cc1ccc(NC(=O)Nc2c[nH]c(=O)[nH]c2=O)cc1`, the “activity change, negative = cytotoxic” value was 8.46% (inactive).
For `COCCn1c(SCC(=O)c2cc(C)ccc2C)nc2cc(C(=O)NC3CCCC3)ccc2c1=O`, the Potency entry is “inactive”.
With `O=C(COC(=O)c1ccccc1OCCOc1ccccc1)Nc1cccc(Br)c1`, the “activity change, negative = cytotoxic” value was 0% (inactive).
`Cc1nn(-c2ccccc2)c(C)c1NC(=O)COC(=O)c1cc(Cl)ccc1O`: the “activity change, negative = cytotoxic” value was 9.05% (inactive).
Same read-out and setting: with `CCCN(C(=O)Cn1ncc2c([nH]c3ccc(C)cc32)c1=O)c1ccccc1C` the figure was 0.221% (inactive); with `CCOc1ccccc1N(C)C(=O)c1cc2c(s1)-c1ccccc1OC2`, 3.52% (inactive); with `CC1=C(C(=O)Nc2ccccc2Cl)C(c2cccs2)n2ncnc2N1` (centres undefined), -2.1% (inactive).
Still for that read-out and setting: next, `CC(=O)c1cc(-c2ccccc2)[nH]c1N1CCCC1`: 0% (inactive).
Turning to `Cc1cccc(C)c1NC(=O)CNC(=O)c1c(C)nn(-c2ccccc2)c1C`, the “activity change, negative = cytotoxic” value is -8.93% (inactive).
Consider `COC(=O)Cc1[nH]n(-c2nc3ccccc3s2)c(=O)c1C(C)=Nc1ccc(OC)cc1`, for which the Potency is 9.2 µM (active).
Consider `COc1cc(NC(=O)Cn2nc(-c3ccc(C)c(C)c3)ccc2=O)cc(OC)c1`, for which the “activity change, negative = cytotoxic” value is 5.25% (inactive).
Still for that read-out and setting: next, `Brc1nc2ncnc(NCc3ccco3)c2[nH]1`: -9.05% (inactive).
The same measure, in the same setting: next, `COc1cc(C(=O)Nc2ccc(-n3c(C)nc4ccccc4c3=O)cc2)cc(OC)c1OC`: 3.15% (inactive).
For the molecule `COc1ccc(/C=C(\C#N)c2c[nH]c3ccccc23)cc1`, the Potency was 1.64 µM (active).
On to `Cc1ccc(Cn2c(C)c3cnn(CC(=O)NCc4ccccc4)c(=O)c3c2C)cc1`, for which the Potency is 13 µM (active).
Take `Cc1ccc(OCCn2c(CNc3ccccc3C)nc3ccccc32)cc1`: the “activity change, negative = cytotoxic” value is 2.01% (inactive).
The same measure, in the same setting: with `CCN(CC)c1ccc(NS(=O)(=O)c2cc(-c3cc(C)no3)ccc2C)c(C)c1` the figure was -19.5% (inactive); with `Cc1cc(C)nc(N/N=C/c2c(CO)cnc(C)c2O)n1`, 13.8% (inactive); with `COc1cccc(CNC(=O)c2nnn(CC(=O)Nc3cc(Cl)ccc3C)c2N)c1`, -2.56% (inactive).
Same read-out and setting: with `CCOc1cc(/C=C(\C#N)C(=O)Nc2ccccc2C)ccc1OCc1cc(=O)n2nc(CC)sc2n1` the figure was -5.35% (inactive); with `Cc1cccn2c(=O)c3cc(C(=O)NC(C)c4ccccc4)c(=N)n(CCCO)c3nc12` (centres undefined), -1.69% (inactive); with `CCCCCn1c(=O)[nH]c2cc(C(=O)NCCN(C)CCCC)ccc2c1=O`, -5.66% (inactive).
With `COc1cc(Cn2c3ccc(NC(=O)CC(C)c4ccccc4)cc3c(=O)n2C)ccc1F` (centres undefined), the Potency was 16.4 µM (active).
Regarding `Cc1nc2c(c(C)nn2-c2ccccc2)c(C)c1CCC(=O)NCCc1ccc(Cl)cc1`, the “activity change, negative = cytotoxic” value was 4.93% (inactive).
Still for that read-out and setting: with `Cc1cccc(NC(=O)Cn2cc(S(=O)(=O)Cc3ccccc3Cl)c3ccccc32)c1` the figure was -25.9% (inactive).
On the same count and under the same terms, with `CSc1oc(-c2cccs2)nc1S(=O)(=O)c1ccc(Br)cc1` the figure was 0.965% (inactive).
On the same count and under the same terms, with `COc1ccccc1OCCCn1c(-c2ccc(Cl)cc2)nc2ccccc2c1=O` the figure was 1.77% (inactive).
With `Cc1nc2ccccc2c(=O)n1-c1ccc(NS(=O)(=O)c2ccc(F)cc2F)cc1`, the “activity change, negative = cytotoxic” value is -2.73% (inactive).
As to `Cc1nn(Cc2ccc(Cl)cc2)c(Cl)c1/C=N/NC(=O)CNc1ccccc1F`, the “activity change, negative = cytotoxic” value is -11.9% (inactive).
Still for that read-out and setting: next, `CCc1cc2c(NC(Cc3ccccc3)C(=O)O)ncnc2s1` (centres undefined): 16.8% (inactive); `COc1cccc(-c2nnc(SCCOc3ccc4c(C)cc(=O)oc4c3)o2)c1`: 6.22% (inactive); `C/C(=N/Nc1ccc(Cl)cc1)c1cnnc(-c2ccccc2)n1`: 2.92% (inactive).
With `O=C(Nc1cccc(S(=O)(=O)Nc2ccc(Cl)cc2)c1)c1ccc2c(c1)OCCO2`, the Potency was 8.2 µM (active).
In the case of `COc1cccc(CNC(=O)c2nnn(CC(=O)Nc3cc(C)ccc3C)c2N)c1`, the “activity change, negative = cytotoxic” value is 6.77% (inactive).
The same measure, in the same setting: next, `Cc1ccc(C)c(OCC(=O)Nc2sc3c(c2C#N)CCCC3)c1C`: -13.9% (inactive).
Turning to `COc1ccc2c(C)c(CCC(=O)NCc3ccc(OC)c(OC)c3)c(=O)oc2c1`, the “activity change, negative = cytotoxic” value was -17.9% (inactive).
Regarding `Cc1cc(C)n2ncc(C(=O)N3CCCC3)c2n1`, the “activity change, negative = cytotoxic” value was 5.58% (inactive).
The same measure, in the same setting: with `ClC/C=C/C[n+]1ccccc1Cl` the figure was 0% (inactive); with `COc1ccccc1CN1CCC(CNC(=O)c2cnn(-c3cccc(Cl)c3)c2C2CCN(C(=O)OC(C)(C)C)CC2)CC1`, -20.3% (inactive); with `CCc1ccc(NC(=O)c2cc(S(=O)(=O)NC3CCCCCC3)ccc2F)cc1`, -5.14% (inactive).
In the case of `CCN(CC)S(=O)(=O)c1ccc(N2CCCC2)c(NC(=O)c2ccc([N+](=O)[O-])o2)c1`, the Potency is 6.51 µM (active).
As for `COc1ccc(N(C)C(=O)C2CCN(S(=O)(=O)c3cc(Br)cc4c3N(C(C)=O)CC4)CC2)cc1`, the “activity change, negative = cytotoxic” value was 7.14% (inactive).
Same read-out and setting: next, `COc1ccc(Nc2cc(=O)n(-c3ccccc3)c3c2c(=O)n(C)c(=O)n3C)cc1`: 43% (inactive).
Still for that read-out and setting: with `Cc1ccc(C)c(-n2c(SCC(=O)O)nc3sc4c(c3c2=O)CCCC4)c1` the figure was -7.55% (inactive).
As to `COc1cc2nc(SCc3ccc(F)cc3)n3nc(CCn4c(C)nc5ccccc54)nc3c2cc1OC`, the “activity change, negative = cytotoxic” value was 13.2% (inactive).
As to `Fc1ccccc1Cc1ccc(Cl)nn1`, the “activity change, negative = cytotoxic” value is 4.26% (inactive).
The same measure, in the same setting: with `Cc1cccc(C(=O)NCCc2nc3ccccc3n2Cc2ccccc2Cl)c1` the figure was -12% (inactive); with `O=C(NCCNc1ccc([N+](=O)[O-])cc1Cl)c1ccccc1F`, -1.36% (inactive).
With `CCOc1ccc(Br)cc1CSC(=N)N`, the Potency is 23.1 µM (active).
With `CCOc1ccc(OCC)c(NC(=O)c2cc(C)nc3c2c(C)nn3-c2cccc(Cl)c2C)c1`, the “activity change, negative = cytotoxic” value is -0.861% (inactive).
